# Test results taken from the supplement of paper PMC6555819.
# System: LXRb:RXRa (NR concentration 270 nM, RXRa partner concentration 90 nM)
# Assay: PBM binding z-score (relative to random genomic background probes); higher = stronger binding; sequences stand for … in GC…GCGATTGACAGCGTAGAATGAAGG
# Experimental: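 Protein-binding microarray (Agilent 4x180K custom design, double-stranded 60-nt probes: 5' GC cap, 34-nt variable region, 24-nt constant primer region; full probe sequence given). Purified or IVT nuclear receptor:RXRα heterodimers (3:1 NR:RXRα, mostly 270:90 nM) or homodimers were incubated for 1 h in PBS with 2% milk and no ligand, then detected with Alexa488 antibodies. Fluorescence from o1-orientation probes (~5 replicates averaged) was converted to z-scores against 500 random hg19 background probes. Variable regions are seed direct-repeat (DR0–DR5) sites, all their single-nucleotide variants and half-site ablations.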
row,Sequence,PBM binding z-score
1,CGTCCAAGGTCGAAGGTCAGTGAAGAGATGACGG,2.62
2,CGAACGAGGTCATGAGTTGATAGCAAATGCCGAT,4.51
3,TAGCCTAGGTCATTCAGGGGCCAGCATAGAAAGC,3.03
4,TAGCCTAGGTCATGCGGCCCAGTATAGTGTCGGC,1.69
5,TAGCCGAGGTCATTCAGGGGCCAGTATAGAAAGC,5.52
6,ACTCGGATGACAAAGGTCAGAGCTACGCCAGTGA,3.36
7,GCTGCTAGGTCAACTGATGGTCAACTAAAGCTCG,2.47
8,CGTCTAAGGTCATAGGAGGTCAGTGAAGACAGAT,6.9
9,CGAACTAGGTCATTGACAGGACAGTGGATAGTAA,1.97
10,AGAATGAGATTACCAAAGATCAGGGAAACGCTTG,-0.266
11,TCTAGTTGGTCTAAGGTCACACACTCGAAATGCG,4.1
12,CCTCGGAGGTCAACAGGAGGTCAGAGCTGCCAGA,5.75
13,TGAATGAGGTTAAATATCAGGGAACGTGGCGTCG,1.79
14,CGAACTAGGTCATCCAGGACCGTGAATACATTGA,1.72
15,CGAACTAGGTCAAAGGACATTGAAAGGCGACGTA,2.06
16,AGTCAAAGTTCATCTAGGTCACGTAAGATATGCT,4.9
17,CGTCCAAGGTTAAGGTCAGTGAAAGAGACTCGAA,2.62
18,ATATGTAGGTTAGCTGGGGTCATTCACACTAGGC,5.1
19,CGTCAAAGTCCAAGGTAACGTAACAGAAAGCAGC,-0.011
20,TAGCCTAGGTCATACAGGGGCCAGTATAGAAAGC,2.48

row,Sequence,PBM binding z-score
1,ATCGAAAGGTCCACGAGGTGAGTATACACCGTTT,-0.0349
2,CGAACTAGGTCATTGACAGGACAATGAATAGTAA,2.47
3,CGAACTAGGTCTAAGGACAGTGAAAGGCGACGTA,-0.844
4,AATACAGGGTCACGAGGCCAGAGTAGGTACGAAT,4.97
5,AGTCAAAGTTTATCTAGGTAACGTAAGATATGCT,0.175
6,TAGCCTAGGTCATTCAGGGGCCACTATAGAAAGC,3.38
7,CGAACGAGGTCAAAGGACAGTGAAAGGCGACGTA,4.81
8,CAAACTAGGTCACGAGAGGTCAAAGTCGAATGAC,7.33
9,AACGAAAGGTCGAAGGTGAGTATACCCACCCGAA,3.06
10,CGAACTAGGTCGAGGACAGTGAATCTCCGCACGC,-0.262
11,AATACAGGGTAACTAGGCCAGAGTAGGTACGAAT,0.0448
12,AGCGAAAGGTCGAGGTGAGTATAGAGAAAGGGAA,2.7
13,TCTGCTAGGTCAACGATGGTCAGTTAATCTGCTA,1.72
14,TCTTGTAGATCAACAGGAGGTTAATAAAGATCGA,1.49
15,CCGAGTTGGTCAAGGTCACACACGCTATAGGTAC,3.66
16,ATATGTAGGTTAAGCGTCATTCAGGTTGGTTCGC,0.883
17,GCTAGTTGGTCAGTAAAAGGTGACACACCGGTCG,0.263
18,CCTCGGAGGACAGAAGGTCAAAGCTGTCCGCTTT,3.1
19,GCTGCTAGGTCAACTGATGGCCAGCTAAAGCTCG,1.66
20,ATTTGTAGGTTACATCCGGGTCATTCAGGCTATG,3.54
